Screening data as filed in PubChem.
KKLEB cytotox = counter-screen for CF NF-kB inhibitors: cytotoxicity | KKLEB CF airway cells viability, ATPlite luminescence, overnight; hits give low values; cells stimulated with P. aeruginosa culture filtrate | activity change (cytotoxicity), % at 5 µM | hit rate 0.36% among 360,000 | AID 602141;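 active means corrected activity change at or below -50% at 5 µM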
HIF-2a block = blocks HIF-2a reporter activity | hit rate 0.72% among 360,000 | inhibition, % at 18.8 µM | 786-0 RCC cells HIF-2a reporter, luciferase luminescence, overnight;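 active means inhibition of the luminescence signal of 40% or more relative to plate controls, in a single-dose primary screen at 18.75 µM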
MITF TRPM1 inh = MITF TRPM1 promoter inhibition in SK-MEL-5 cells. SK-MEL-5 TRPM1 promoter luciferase, 24 h. hit rate 0.83% among 330,000. inhibition, % at 12.5 µM;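 active means mean inhibition across replicates of 60% or more, whatever share of single replicates reaches that level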
Shn3 inh set2 = reduces Shn3 3'UTR luciferase signal in osteoblasts; inhibition, % at 12.5 µM; hit rate 0.52% among 360,000; Clone20 osteoblast Shn3 3'UTR firefly luciferase, 24 h;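 active means mean inhibition of at least 75% with every replicate also reaching 75%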;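 further: 0% = median of neutral control wells and 100% = pilot-screen positive control compound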
Peg3 promoter = inhibitors of Peg3 promoter | HeLa PEG-Prom luciferase reporter, luminescence, overnight | inhibition, % at 20 µM | hit rate 1.7% among 360,000 | AID 588405;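 active means inhibition of at least 50% at 20 µM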
CF NFkB inh = inhibitors of cystic fibrosis induced NF-kB | KKLEB NF-kB-GFP reporter, PAF-induced, GFP fluorescence overnight | inhibition, % at 5 µM | hit rate 0.86% among 360,000;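 active means at least 50% inhibition at 5 µM, scaled per plate between neutral and stimulator controls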;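 further: PAF is a Pseudomonas aeruginosa culture filtrate used as stimulus; plate controls were PAF-stimulated DMSO wells for no effect and unstimulated DMSO wells for full effect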
Mdm2 MdmX conf = Mdm2/MdmX (human) interaction inhibition, confirmed; shares compounds with HIF-2a block; SaOS-2 split-luciferase Mdm2/MdmX complementation, luminescence; inhibition, % at 8 µM; hit rate 99% among 740;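 active means mean inhibition of the luminescence signal across two replicates at or above 26 percent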
HIF-2a inh conf = confirmation of HIF-2a inhibitors. shares compounds with HIF-2a block. 786-0 RCC cells, HIF-2a luciferase reporter luminescence, overnight. inhibition, % at 18.8 µM. hit rate 56% among 1,800. AID 651580;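 active means mean inhibition across four replicates of at least 40 percent at the single tested concentration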
HIF-1a counter = counter-screen for HIF-2a inhibitors: HIF-1a inhibition in MiaPaCa-2 cells; shares compounds with HIF-2a block; MiaPaCa-2 HIF-1a luciferase reporter, desferoxamine, overnight; hit rate 72% among 1,800; inhibition, % at 18.8 µM;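 active means mean inhibition of the reporter signal across four replicates at the single tested dose of 50% or more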
Active calls of the source: *; ? = inconclusive; nt = no result given. Hits are enriched below; roughly 2.8% of the tested compounds scored in any of these assays.

SMILES | KKLEB cytotox | HIF-2a block | MITF TRPM1 inh | Shn3 inh set2 | Peg3 promoter | CF NFkB inh | HIF-2a inh conf | HIF-1a counter | others
Cn1cnnc1Sc1ccc(C(=O)OCC(=O)Nc2ccccc2)cc1[N+](=O)[O-] | -3 | 6 | 2 | -2 | -13 | -1 | nt | nt
Cc1ccc(C)c(S(=O)(=O)ON2C(=O)c3ccccc3C2=O)c1 | -13 | 68* | 40 | 65 | 56* | -8 | 57* | 2
CCCc1ccc(Oc2coc3cc(OCC(=O)Nc4ccccc4C)ccc3c2=O)cc1 | -5 | 9 | -12 | 8 | 14 | 13 | nt | nt
COc1ccc(-n2nc3c(N4CCC(C(=O)NCc5ccccc5C)CC4)nnc(C)c3c2C)cc1 | -29 | 91* | 85* | 24 | 104* | 36 | 65* | 96* | Mdm2 MdmX conf=103*
NCCCn1cnc2ccccc21 | 2 | 47* | 11 | -6 | 4 | 8 | 1 | 25
Cc1ccc(S(=O)(=O)Nc2ccc3cn[nH]c3c2)c(C)c1 | 2 | 16 | 10 | 16 | 19 | -7 | nt | nt
COc1ccc(C(C(=O)NC2CCCCC2)N(C(=O)CCl)c2ccc(C)cc2)cc1 (stereo not drawn) | -93* | 29 | 82* | 3 | 69* | 91* | nt | nt | Mdm2 MdmX conf=102*
CC(=O)N(C)c1ccc(N=C2C(=O)Nc3ccccc32)cc1 | 2 | 16 | 9 | 6 | 20 | -5 | nt | nt
NNC(=O)COc1ccc(-c2nccc(-c3ccc(F)cc3)n2)cc1 | 4 | 68* | -1 | 23 | -51 | -21 | 79* | 52*
Nc1nnc(SCC(=O)Nc2ccccc2N2CCOCC2)s1 | -1 | 9 | 16 | 3 | 2 | 4 | nt | nt
Nc1c(Cl)c(Cl)nc(C(=O)OCC(=O)N2CCCC2=O)c1Cl | 4 | 10 | 7 | -2 | 8 | 19 | nt | nt
Cc1ccc(NC(=O)c2nc[nH]c2C(=O)NCCCCCCNC(=O)c2[nH]cnc2C(=O)Nc2ccc(C)cc2)cc1 | 4 | 1 | 5 | 1 | 46 | 4 | nt | nt
CCCCCCC[C@@H](C/C=C/CCC(=O)N(C)C/C(=C/Cl)C/C(=C\C(=O)N1C[C@H](O)CC1=O)OC)OC | -7 | -6 | 11 | 61 | 7 | 27 | nt | nt
Cc1ccc(NC(=O)[C@H](Cc2c[nH]c3ccccc23)NC(=O)[C@@H]2Cc3ccccc3CN2)c(C)c1 | -4 | -47 | nt | 11 | -13 | -24 | nt | nt | Mdm2 MdmX conf=98*
Cc1ccc(S(=O)(=O)c2ccc(C)cc2)cc1 | 2 | -7 | -9 | 1 | 3 | 8 | nt | nt
O=C(Nc1ccc(NC(=S)NC(=O)c2ccco2)cc1)c1ccc(Br)cc1 | -15 | 57* | nt | 14 | 12 | 23 | 64* | 12
CC1(C)CC(=O)C2=C(C1)NC(=O)CC2c1ccc(N(CCC#N)CCC#N)cc1 (stereo not drawn) | 4 | 19 | -7 | -11 | 0 | -8 | nt | nt
COC(=O)CSc1nc(N)c(C#N)c(-c2ccc(O)cc2)c1C#N | -9 | 40* | -9 | nt | 8 | 12 | 35 | 21
O=C(CN(c1cccc(C(F)(F)F)c1)S(=O)(=O)c1ccc(Cl)c([N+](=O)[O-])c1)NCc1ccc(F)cc1 | 1 | 82* | 44 | -13 | 88* | 9 | 40 | 105*
O=C(CN(C(=O)c1csnn1)c1cccc(Cl)c1)NC1CCCCC1 | 7 | 12 | 4 | 0 | -9 | 3 | nt | nt
CC(=O)Nc1ccc(Cl)c(C(N)=O)c1 | -12 | 9 | 7 | -21 | -4 | -2 | nt | nt
O=C(Cc1ccccc1)N/N=C/c1cc(Br)cs1 | -2 | -144 | -15 | -12 | -90 | 15 | nt | nt
Cc1nc(SCCC(=O)O)c2cc(-c3ccccc3)sc2n1 | -7 | 85* | 51 | -3 | 1 | 13 | 91* | 50
CCc1ccc(-c2nnn(CCC(=O)OC)n2)cc1 | -5 | 87* | 16 | 18 | -27 | 2 | 94* | 70*
N#CC1=C(c2ccccc2)/C(=C/c2ccccc2)OC1=O | -7 | 89* | 92* | 95* | 104* | 42 | 4 | 106*
SMILES | KKLEB cytotox | HIF-2a block | MITF TRPM1 inh | Shn3 inh set2 | Peg3 promoter | CF NFkB inh | HIF-2a inh conf | HIF-1a counter | others
CC(C)C(=O)NNC(=O)c1c(O)c2ccccc2[nH]c1=O | 6 | -1 | 13 | 5 | 11 | -10 | nt | nt
Cc1c(CCC(=O)N2CCC[C@H]2C(=O)O)c(=O)oc2cc3oc4c(c3cc12)CCCC4 | -5 | 65* | 47 | 39 | -64 | 24 | 79* | 39
COc1ccc(C(C(=O)NC2CCCCC2)N(C(=O)CCl)c2ccc(OC)cc2)cc1 (stereo not drawn) | -81* | 30 | 82* | 92* | 101* | 72* | nt | nt | Mdm2 MdmX conf=95*
CCOC(=O)COc1ccc(S(=O)(=O)NCc2ccncc2)cc1 | -3 | 14 | 9 | 72 | 4 | -8 | nt | nt
Cc1c(CCC(=O)N2CCC(C(=O)NCCCCCC(=O)O)CC2)c(=O)oc2cc3oc4c(c3cc12)CCCC4 | -7 | 29 | 0 | 1 | -10 | 28 | nt | nt
O=C1c2ccccc2C(=O)c2c1cccc2-n1nnc2ccccc21 | -14 | 5 | -1 | 10 | 4 | -10 | nt | nt
COc1cc(/C=N\NC(=O)c2ccc(-c3ccccc3)cc2)cc(OC)c1O | 16 | -45 | -33 | -28 | -60 | -29 | nt | nt
C=COC(=O)NC1CCc2cc(OC)c(OC)c(OC)c2-c2ccc(SC)c(=O)cc21 (stereo not drawn) | 1 | 31 | 51 | -8 | -16 | 36 | nt | nt
Cc1nn(-c2ccccc2Cl)c(Cl)c1/C=N/Nc1cccc(C(=O)O)c1 | -16 | 58* | 69* | 62 | -38 | 1 | 52* | -99
CCCN1CCc2c(sc3nc(SCC)n(-c4ccc(OC)cc4)c(=O)c23)C1 | 4 | 5 | 1 | 13 | 2 | -22 | nt | nt
Cc1ccc2ccccc2c1C(O)c1ncc(-c2ccc(F)cc2)[nH]1 (stereo not drawn) | 11 | 12 | nt | 0 | -8 | -27 | nt | nt
CC(C)CC(N)c1csc(NC(=O)c2cc(C(C)(C)C)nn2Cc2ccccc2)n1 (stereo not drawn) | -21 | 92* | nt | 97* | 111* | 1 | 8 | 107*
C/C(=N\NC(=O)c1cccc(Br)c1)c1ccccn1 | -12 | -87 | 58 | ? | -64 | -38 | nt | nt | Mdm2 MdmX conf=83*
Cc1sc2nc(C3CC3)nc(SCC(=O)N3c4ccccc4CC3C)c2c1C (stereo not drawn) | -11 | -6 | 9 | 61 | 16 | 3 | nt | nt | Mdm2 MdmX conf=101*
Nc1ccc(C(=O)OCC(=O)N2CCc3ccccc3C2)cc1[N+](=O)[O-] | -6 | -55 | 0 | -17 | -95 | 6 | nt | nt
Cc1ccc(S(=O)(=O)/C(=C/Cl)NC(=O)c2ccccc2)cc1 | -26 | 41* | 33 | 61 | 81* | 49 | 8 | 68*
